Source: PubChem (Broad Institute)
Vif imaging – HIV Vif inhibition | HEK293T cells, Vif self-association by quenched fluorescence, imaging, 24 h | inhibition, % at 7.49 µM | AID 602346 | actives 0.35% (n = 340,000); in the data active = inhibition above about 50%, passing the limit was not always enough; inconclusive = no clear call, values can overlap the other calls; inactive = below about 31%
Glyco luc inh – N-linked glycosylation inhibition; reporter increase, % at 12.5 µM; D54 ERlucT glycosylation luciferase reporter, 24 h; percent of 100 nM tunicamycin response; actives 0.23% (n = 360,000); AID 588692;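 active = mean luciferase reporter signal, scaled so untreated is 0 and the glycosylation-blocking control 100, at or above a set limit in every replicate; inconclusive = mean reaches the limit but not every replicate does; inactive = mean below the limit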;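 also: luciferase carries N-glycosylation sites so blocking glycosylation raises the light; 0% = median of neutral control wells and 100% = median of 100 nM tunicamycin wells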
PvdQ inh – P. aeruginosa PvdQ acylase inhibition. purified PvdQ acylase, fluorescence plate reader. inhibition, % at 10 µM. actives 0.063% (n = 340,000). AID 488965; in the data active = inhibition above about 30%, passing the limit was not always enough; inconclusive = no clear call, values can overlap the other calls;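 also: 0% = vehicle neutral wells and 100% = reference inhibitor wells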
PDI inh – blocks human protein disulfide isomerase activity | actives 0.052% (n = 350,000) | inhibition, % at 10 µM | PDI insulin aggregation turbidity, A650, 90 min;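 active = mean inhibition across replicates of 30% or more, whatever share of single replicates reach that level; inconclusive = mean inhibition below 30% while every single replicate reaches 30%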
ERp5 block – blocks human ERp5 reductase activity on insulin; ERp5 insulin aggregation, absorbance 650 nm, 90 min; actives 0.05% (n = 350,000); inhibition, % at 9.99 µM; AID 651711;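 active = mean replicate inhibition above about 25%, with every replicate also reaching it, limit read from the data, passing the limit was not always enough; inconclusive = only one of those two criteria met; inactive = neither criterion met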
Target sequence (Q15084 whole entry, looked up): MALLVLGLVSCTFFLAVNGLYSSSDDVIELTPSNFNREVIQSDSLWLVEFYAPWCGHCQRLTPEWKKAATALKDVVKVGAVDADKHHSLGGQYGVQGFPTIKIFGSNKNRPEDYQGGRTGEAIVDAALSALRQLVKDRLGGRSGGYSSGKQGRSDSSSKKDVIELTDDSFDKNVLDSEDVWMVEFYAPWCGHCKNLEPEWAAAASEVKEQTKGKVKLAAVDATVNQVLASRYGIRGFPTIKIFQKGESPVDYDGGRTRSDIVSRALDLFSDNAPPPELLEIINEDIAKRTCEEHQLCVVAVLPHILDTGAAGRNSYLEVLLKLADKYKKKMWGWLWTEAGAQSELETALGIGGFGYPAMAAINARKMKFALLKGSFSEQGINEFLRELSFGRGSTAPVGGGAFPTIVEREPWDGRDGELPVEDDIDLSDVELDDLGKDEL
Active calls of the source: *; ? = inconclusive; nt = no result shown. Hits are enriched below; roughly 0.56% of the tested compounds scored in any of these assays.

SMILES | Vif imaging | Glyco luc inh | PvdQ inh | PDI inh | ERp5 block
C[C@]12CC[C@@H]3c4ccc(O)cc4C(=O)C[C@H]3[C@@H]1CC[C@@H]2O | 10 | 1 | -11 | 39* | 4
COc1ccc(-c2cc(N)n(S(=O)(=O)c3c(F)c(F)c(F)c(F)c3F)n2)cc1OC | 59* | 4 | 12 | 4 | -1
CCOc1ccc(N=C2NC(=O)S/C2=C\c2ccc(N(C)C)cc2)cc1 | 148* | -2 | -2 | -2 | nt
O=C(c1ccccc1)c1ccc(OCC(O)CNCc2ccc(F)cc2)cc1 (stereo not drawn) | -3 | -3 | -8 | -1 | -6
COc1cc(CNC(C)c2ccccc2)cc(Br)c1OCc1ccccc1 (stereo not drawn) | 8 | -2 | 11 | 6 | -6
COCC#Cc1cnc2c(c1)C(=O)N([C@H](C)CO)C[C@H](C)[C@H](CN(C)C(=O)Nc1cccc(F)c1)O2 | nt | nt | nt | nt | 1
CCOC(=O)c1ccc(N2Cc3ccccc3C2=N)cc1 | 7 | 1 | 58* | -1 | nt
O=C(CN1C(=O)C2C3C=CC(C4CC34)C2C1=O)Oc1ccccc1 (stereo not drawn) | 2 | 2 | 34* | -1 | 3
S=C(NC1CCCC1)NC1CCCC1 | 53* | 1 | -1 | -13 | 6
CN(C)CCNC(=O)c1ccccc1-c1ccccc1 | -12 | 1 | -16 | 2 | nt
Cc1ccccc1C(=O)Nc1nnc(-c2ccc(F)cc2)o1 | 13 | 2 | -9 | -2 | 1
CCCCn1nnc(NC(=O)C(c2ccccc2)c2ccccc2)n1 | 4 | -3 | -10 | -3 | -7
COc1ccc(Nc2cc(C)nc3ccccc23)cc1 | -2 | 0 | 3 | -3 | 3
O=C1OCCC1=COCCCCCOC=C1CCOC1=O | 71* | -1 | nt | 6 | 3
COc1cc2c(cc1OC)C(c1cccs1)N(C(=O)c1cccnc1)CC2 (stereo not drawn) | nt | 80* | -20 | 6 | -1
CCN(CC)CCNC(=O)C12CC3CC(C)(CC(C)(C3)C1)C2 | 68* | -1 | -10 | -5 | nt
O=C1/C(=C/c2cccc([N+](=O)[O-])c2)Oc2cc(O)ccc21 | -5 | 3 | 41* | -11 | -2
O=C(NNC1CC(=O)N(c2cccc(Cl)c2)C1=O)c1cccs1 (stereo not drawn) | 53* | 1 | -7 | -6 | nt
C/C=C/c1ccc2c(c1)O[C@@H](CN(C)C(=O)C1CCCCC1)[C@H](C)CN([C@@H](C)CO)S2(=O)=O | nt | nt | nt | nt | -3
COCC1CCCCN1C(=O)c1ccc(OC2CCN(CCc3ccccc3)CC2)cc1 (stereo not drawn) | -1 | -4 | -3 | 12 | -2
Cc1ccc(-c2nc3ncccc3o2)cc1NC(=O)c1ccc([N+](=O)[O-])o1 | 11 | 36* | -3 | -3 | nt
CC(C)C1N=C(c2ccc3c(c2)OCO3)CC(c2ccccc2O)N1 (stereo not drawn) | 0 | 37* | -3 | 2 | nt
COc1ccc(C(=O)NCc2nnc(SCC(=O)NO)n2Cc2ccccc2)cc1 | 8 | 41* | -27 | 0 | 2
Cc1ccc(OC(C)C(=O)Nc2ccc(C)c(S(=O)(=O)Nc3ccc(C)cc3C)c2)cc1 (stereo not drawn) | -5 | -6 | 5 | 7 | nt
COc1ccc(C(=O)Nc2cc(OC)cc3cccnc23)cc1 | -2 | 0 | -8 | -6 | 6
SMILES | Vif imaging | Glyco luc inh | PvdQ inh | PDI inh | ERp5 block
Cn1nc(C(F)(F)F)c(/C=N/OCc2c(Cl)cccc2Cl)c1Cl | 5 | -2 | -5 | 1 | nt
CCOc1ccc(C(C)=O)cc1COC(=O)c1cc([N+](=O)[O-])ccc1N1CCOCC1 | 71* | 5 | -5 | -8 | 0
O=C1[C@@H](Oc2ccccc2)[C@@H](c2ccncc2)N1c1ccccc1 | -1 | 6 | -13 | -5 | -3
Cn1c(=O)cc(OCCCC(=O)NC2CCCC2)c2ccccc21 | 18 | 45* | 8 | 7 | nt
Cc1cc(C(=O)Nc2cccc3c2O[C@H](CN(C)Cc2ccc(Oc4ccccc4)cc2)[C@H](C)CN([C@@H](C)CO)C3=O)n(C)n1 | nt | nt | nt | nt | 1
NS(=O)(=O)c1cccc(NC(=O)CSc2nnc(-c3ccccc3)o2)c1 | -7 | 1 | 1 | -1 | -2
O=C(Cc1ccccc1)Nc1ccc2c(c1)C(=O)N(CC1CCCO1)C2=O (stereo not drawn) | 50* | 2 | -4 | 13 | -1
CCN(CC)c1ccc(CC(=O)NC(C)Cc2ccccc2)cc1 (stereo not drawn) | 101* | 2 | -6 | 7 | nt
NC(=O)CC(NC(=O)c1ccc(Br)cc1)c1ccc(NC2CCCCCC2)c([N+](=O)[O-])c1 (stereo not drawn) | 70* | 14 | -18 | -5 | 3
NNC(=O)c1ccc2nc(-c3ccc(Br)cc3)cn2c1 | 9 | 116* | -7 | -4 | 2
O=C(NCc1ccccc1Cl)c1cccc2c1C(=O)c1ccc(-c3ccc(OC(F)(F)F)cc3)cc1S2(=O)=O | -1 | 304* | -10 | 6 | nt
O=C(N/N=C/c1cccs1)c1cc(C2CC2)nc2ccccc12 | 0 | 9 | -10 | 6 | 6
CC(=O)Nc1sc(C)c(C)c1C(=O)OCC(=O)Nc1cccc(C)c1 | -8 | 66* | -12 | -2 | -2
COc1ccc(C(=O)NCCN(C)C)c2nc3ccccc3cc12 | 13 | 54* | -20 | -12 | -13
CN1OC[C@@H]2CN3C(=O)N(c4ccccc4)c4ccccc4[C@@H]3C[C@@H]21 | 20 | 1 | nt | nt | -1
CC(=O)c1ccc(NC(=O)C2CCC(C)(C(=O)O)C2(C)C)cc1 (stereo not drawn) | 0 | 1 | -4 | -1 | nt
O=C(NNC(=O)c1ccccc1O)c1ccc(NS(=O)(=O)c2ccc(F)cc2)cc1 | 9 | 0 | 4 | -2 | -2
C/C(O)=C(\C#N)c1nc2ccccc2[nH]1 | 51* | 4 | -6 | -8 | nt
Cc1cc(/C=C2\SC(=S)N(Cc3ccco3)C2=O)c(C)n1-c1cccnc1 | 187* | -11 | 11 | 5 | nt
Nc1ccc(-c2cc(NC=O)c3ncc(-c4cccc(C(F)(F)F)c4)n3c2)cn1 | 33 | 29* | nt | 3 | 7
O=C(COc1ccc(Br)cc1)N1CCOCC1 | -3 | 1 | -14 | 1 | nt
CC(=O)c1ccc(N2CCN(C(=O)C(=O)c3cn(CC(=O)N4CCOCC4)c4ccccc34)CC2)cc1 | 6 | 2 | nt | -2 | -1
COc1cccc(N2CC(O)=C(c3nc4ccccc4c(=O)[nH]3)C2=N)c1 | 12 | 36* | 10 | -3 | nt
O=c1[nH]c(CCl)nc2cc(-c3ccc(F)cc3)sc12 | -1 | -14 | 2 | 43* | 2
CC(=O)N(C)C[C@@H]1Oc2ncc(C#C[C@H](C)O)cc2C(=O)N([C@H](C)CO)C[C@H]1C | nt | nt | nt | nt | 6
Nc1ccc(S(=O)(=O)O)cn1 | 8 | 3 | 3 | 0 | ?
COc1cc(-c2noc(C)c2/C=C/c2ccc(OC(C)=O)cc2)cc(OC)c1OC | 1 | 27* | 1 | 5 | 2
O=C(Nc1cccc(-c2cnc3ccccc3n2)c1)c1ccco1 | -13 | -1 | -6 | 1 | nt
COc1ccc(C2CC3(O)CC(C#N)(C(=O)N3)C2(C#N)C#N)cc1 (stereo not drawn) | -27 | 1 | -19 | 2 | 3
